Compounds with a hit are over-represented: about 3.3% of the library has one in this group of screens.
Tau filament bind: qHTS Assay for Tau Filament Binding; Microtubule-associated protein tau (Homo sapiens), P10636; recombinant tau filaments, thioflavin S fluorescence, 15 h; filaments grown with octadecylsulfate alongside compound; Potency, µM (titrated, usually from 57.1 µM), for the others: at the highest dose activity change, negative = inhibition; actives 2% (n = 71,000); AID 596, 2007;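 also: potency is read from the fitted curve at half-maximal effect; % is scaled to controls: 0 for no effect and ±100 for the full control effect; actives lower thioflavin S fluorescence by blocking filaments or displacing dye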
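Thioflavine S fluorescence (ex 450, em 510 nm) reports filaments formed from 1 uM human tau plus 30 uM ODS over 15 h at 37 C (10 mM HEPES pH 7.4, 100 mM NaCl, 5 mM DTT); compounds displacing dye or blocking filaments lower signal.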
BRCT inh red: qHTS Assay for Inhibitors of BRCT-Phosphoprotein Interaction (Red Fluorophore); Potency, µM (top dose mostly 76.9 µM), for the others: at the highest dose activity change, negative = inhibition, actives largely listed as inhibitors; AID 892, 2007; actives 0.03% (n = 75,000); BRCT-phosphopeptide binding, red fluorescence polarization; also: % is scaled to controls: 0 for no effect and ±100 for the full control effect
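Fluorescence polarization: 100 nM His-tagged BRCA1 BRCT with 100 nM TAMRA-labelled phospho-BACH1 decapeptide, phosphate buffer pH 7.3 with 150 mM NaCl, DTT, 0.01% Tween 20; 12 min RT. Binding inhibition seen as FP decrease.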
BRCT PPI green: qHTS Assay for Inhibitors of BRCT-Phosphoprotein Interaction (Green Fluorophore). Breast cancer type 1 susceptibility protein (Homo sapiens), P38398. BRCA1 BRCT-phosphopeptide binding, green fluorescence polarization. Potency, µM (highest dose often 76.9 µM), without a hit: at the top dose activity change, negative = inhibition, hits mostly inhibitors. actives 0.05% (n = 75,000). AID 875, 2007;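 also: potency is read from the fitted curve at half-maximal effect; plate controls were peptide without protein for full effect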
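Compounds were incubated for 12 min at room temperature with a complex of 100 nM fluorescein-tagged pBACH1 decapeptide and 250 nM His-tagged BRCT protein. Buffer was phosphate pH 7.3 with EDTA, DTT and Tween 20. Disruption of binding lowers the polarization signal.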
DNA Pol III inh: qHTS Assay for Inhibitors of DNA Polymerase III Holoenzyme System. reconstituted DNA polymerase III holoenzyme replication, biochemical. Potency, µM (titrated, usually from 57.1 µM), inactives show at the highest dose activity change, negative = inhibition. actives 0.25% (n = 71,000); also: potency is read from the fitted curve at half-maximal effect; % is scaled to controls: 0 for no effect and ±100 for the full control effect
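Reconstituted *E. coli* holoenzyme (0.35 nM Pol III, 1 nM beta, 154 nM SSB, 2 nM primase) was preincubated with compound for 15 min at RT. Synthesis on 1.4 nM ssM13Gori ran 35 min, then was stopped with PicoGreen/EDTA and read as dsDNA fluorescence.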
ALOX15 inhib: qHTS Assay for Inhibitors of 15-hLO (15-human lipoxygenase); Polyunsaturated fatty acid lipoxygenase ALOX15 (Homo sapiens), P16050; purified 15hLO-1, xylenol orange hydroperoxide absorbance; Potency, µM (top dose mostly 57.1 µM), for inactives: at the top dose activity change, negative = inhibition, most hits filed as inhibitors; actives 1.4% (n = 74,000); also: potency is read from the fitted curve at half-maximal effect; % is scaled to controls: 0 for no effect and ±100 for the full control effect; nearly all actives have a fitted effect of over 55% in size
Target sequence (P16050 whole entry, looked up): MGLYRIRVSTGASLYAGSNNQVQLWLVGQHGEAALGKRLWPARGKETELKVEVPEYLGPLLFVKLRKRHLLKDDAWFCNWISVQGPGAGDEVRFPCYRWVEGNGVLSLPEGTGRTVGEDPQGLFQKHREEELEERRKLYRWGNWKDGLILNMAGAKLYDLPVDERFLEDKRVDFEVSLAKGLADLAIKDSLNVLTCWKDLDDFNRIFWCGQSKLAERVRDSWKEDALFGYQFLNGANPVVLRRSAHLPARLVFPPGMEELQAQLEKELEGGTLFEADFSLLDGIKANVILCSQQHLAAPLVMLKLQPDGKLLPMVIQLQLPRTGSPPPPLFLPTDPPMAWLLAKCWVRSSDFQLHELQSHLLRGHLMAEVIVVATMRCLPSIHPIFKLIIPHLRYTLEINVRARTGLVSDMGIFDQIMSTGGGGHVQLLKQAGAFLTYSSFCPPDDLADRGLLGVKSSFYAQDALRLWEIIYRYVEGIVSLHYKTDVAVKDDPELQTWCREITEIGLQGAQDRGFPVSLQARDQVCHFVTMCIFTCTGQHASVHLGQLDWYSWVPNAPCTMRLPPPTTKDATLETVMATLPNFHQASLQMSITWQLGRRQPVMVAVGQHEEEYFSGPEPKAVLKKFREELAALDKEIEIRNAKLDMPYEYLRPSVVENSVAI
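40 nM 15hLO-1 + cpd, 15 min RT; start w/ 50 uM AA (final), 6 min RT; stop/detect w/ 200 uM XO + 300 uM Fe(II) in 50 mM H2SO4, 30 min; A573/A405. Buffer 25 mM Hepes pH 7.5, 0.01% Triton X-100. No-enzyme wells as negative control.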
YjeE inh: qHTS Assay for Inhibitors of YjeE | Potency, µM | purified YjeE enzyme, qHTS inhibition assay | tRNA threonylcarbamoyladenosine biosynthesis protein TsaE (Escherichia coli (strain … | actives 0.05% (n = 71,000) | AID 605, 2007
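Purified YjeE (10 uM) with BODIPY Texas Red-labeled ADP probe (2 uM); compounds pin-transferred, 15 min at room temperature. Binding inhibition read as decreased fluorescence polarization; ADP titration as control.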
* hit, by the source's call; i = inactive; ? = inconclusive; . = no result shown; ! = not confirmed by another sample; [ ] = dose if it differs, or a comment. Calls follow the shape of the dose curve; as a rule, active = well fitted curve in the direction sought with a large enough effect; inconclusive = small, poorly fitted or top-dose-only effect, or another doubt; inactive = no such curve, though single readings can be large; an effect the other way counts as inactive or inconclusive.

SMILES	Tau filament bind	BRCT inh red	BRCT PPI green	DNA Pol III inh	ALOX15 inhib	YjeE inh
COC(=O)C/C=C\[C@@H](C)[C@@H](/C=N\O[C@@H](C)c1cc(-c2c(C)cc(C)cc2C)no1)OC	.	1%[15.4 µM]	-5%[15.4 µM]	.	-4%[11.4 µM]	.
O=C(CN1CCCC1)NCC12CC3CC(CC(C3)C1)C2	32µM*	1%	0%	0%	7%	i
Cc1ccc(S(=O)(=O)Nn2c(C)ccc2C)cc1	?	1%	0%	-4%	20µM*	i
COc1ccc(-c2csc3c2[N+]2=CCC=C2C3=O)cc1	3.2µM*	0%[15.4 µM]	-1%[15.4 µM]	-7%[11.4 µM]	-2%[11.4 µM]	i
CC(=O)C1=C(C)NC(SCC(=O)c2cc(Cl)ccc2Cl)=C(C#N)C1c1ccco1 (stereo unspecified)	92%	1%	5%	-15%	4µM*	i
O=c1oc2c3c4c(cc2s1)CCCN4CCC3	25µM*	-1%	-3%	-6%	?	i
CN=c1nc(-c2ccccc2)n(-c2ccccc2)s1	-2%	-2%	0%	-5%	0.79µM*	i
O=S(O)O.O=S(O)O.[Co].[NH2-].[NH2-].[NH2-].[NH2-]	-5%[11.4 µM]	0%[15.4 µM]	-2%[15.4 µM]	-7%[11.4 µM]	5%[11.4 µM]	i
CCOC(=O)N1CCN(c2c(F)cc3[nH]c(=S)[nH]c3c2Br)CC1	16µM*	1%	1%	3%	?	i
C=CCOC(=O)C(C(C)=O)C(NC(=O)OC)c1cccc(C)c1 (stereo unspecified)	.	1%[15.4 µM]	-1%[15.4 µM]	.	3%[11.4 µM]	.
CCN(CC)c1ccc(NC(=O)C2CC3CCC2C3)cc1 (stereo unspecified)	25µM*	0%	1%	-2%	-23%	i
C[C@@]12CCC(=O)C=C1CC[C@H]1[C@@H]2[C@@H](O)C[C@]2(C)[C@@H]1CC[C@@]2(O)C(=O)COC(=O)C1CCCC1	5%[11.4 µM]	-1%[15.4 µM]	0%[15.4 µM]	-12%[11.4 µM]	14%[11.4 µM]	i
CCCc1cc(C(N)=O)c(NC(=O)c2cc(C)on2)s1	32µM*	-2%	1%	0%	?	i
O=c1c(-c2ccc3c(c2)OCCO3)coc2cc(O)cc(O)c12	-8%	2%	-1%	6%	16µM*	i
O=c1cc(-c2ccccc2)oc2cc(O)cc(O)c12	-19%[25.6 µM]	-1%	0%	-4%[25.6 µM]	-13%[25.6 µM]	i
COc1cccc(-c2ccc3ncnc(NCc4cnc(C)cn4)c3c2)c1	20%	1%	4%	-1%	9%	i
O=c1c(-c2cccs2)nc2cnc(N3CCOCC3)nc2n1CCc1ccccc1	i	1%	0%	-10%	-4%	i
Oc1cc(O)c2c(c1)O[C@@H](c1ccc(O)c(O)c1)[C@H](O[C@@]1(c3cc(O)c(O)c(O)c3)Oc3cc(O)cc(O)c3[C@H](O)[C@@H]1O)C2	0%[11.4 µM]	2%[15.4 µM]	-1%[15.4 µM]	1µM*	1µM*	i
COc1ccc(Nc2nc(N)nc(SCc3nnc(C)s3)n2)cc1	-10%	-1%	1%	-8%	-1%	i
Nc1c(C(=O)c2ccc(Br)s2)oc2ccccc12	13µM*	-1%	-1%	2%	-1%	i
C/C(=C\COc1cc(=O)[nH]c2ccccc12)CC[C@@H](O)C(C)(C)O	40µM*	.	.	-3%	.	i
Cc1cc(=O)n2nc(-c3ccccc3)sc2n1	4%	-3%	-1%	-2%	4%	i
Nc1c(C(=O)c2cccs2)oc2ccccc12	?	2%	-4%	-5%	-30%	i
CC(C)Nc1oc(-c2cccc3ccccc23)nc1C#N	36%	2%	2%	-2%	4µM*	i
COc1ccc(C)cc1NC(=O)C1CCCN1S(=O)(=O)c1ccc2c(c1)CCC(=O)N2 (stereo unspecified)	25µM*	-1%	3%	1%	3%	i
SMILES	Tau filament bind	BRCT inh red	BRCT PPI green	DNA Pol III inh	ALOX15 inhib	YjeE inh
CCOC(=O)c1oc2cc(O)ccc2c(=O)c1-c1csc(C)n1	5%	0%	-3%	-3%	2%	i
NC1(C(=O)O)CCC1	?	-2%	-4%	-2%	-28%[25.6 µM]	i
Cc1nc2cnc(N3CCNCC3)nc2n(Cc2cccs2)c1=O	-6%	-1%	3%	-7%	7%	i
Cc1cc(=O)c2c(O)c(O)ccc2o1	5%	1%	-4%	-3%	?	i
CCC(CC)C(=O)NCc1ccc2c(c1)cc(C)n2C	-21%	-1%	-2%	-4%	-9%	i
O=C(OC1Cc2c(O)cc(O)cc2OC1c1cc(O)c(O)c(O)c1-c1c(C2Oc3cc(O)cc(O)c3CC2O)cc(O)c(O)c1O)c1cc(O)c(O)c(O)c1 (stereo unspecified)	.	-3%	-5%	.	?	.
O=C(O)C[n+]1ccccc1	9%[11.4 µM]	-1%[15.4 µM]	-2%[15.4 µM]	-2%[11.4 µM]	0%[11.4 µM]	i
CO[C@@H]1COC(=O)[C@H]2CCCN2C(=O)[C@@H](C)COC(=O)C/C=C\[C@H]1C	.	-1%[15.4 µM]	-2%[15.4 µM]	.	4%[11.4 µM]	.
CCN(CC)S(=O)(=O)c1cccc(-c2nnc(SCc3nnc(-c4cccs4)o3)n2N)c1	-28%	0%	1%	-6%	-4%	i
COc1cccc(-c2nc(=S)c3c(n2Cc2ccco2)CCCC3)c1	16µM*	2%	-1%	-14%	-19%	i
Cc1ccc(NC(=O)Nc2cccs2)cc1	.	-2%	0%	.	25µM*	.
COCCn1c(=O)c(CCc2ccccc2)nc2cnc(OCc3ccccc3)nc21	-3%	0%	-2%	13%	-2%	i
